# Measured values published in PubChem BioAssay (EPA / NIEHS).
# Several values for one entry are separate records, joined by “and”; a condition that tells them apart may be missing. Equal values may be shown once. Results filed as inconclusive are left out. Activity calls are given as the source filed them. Rule for the calls, unless noted: active = hit-call score of the fitted dose curve at least 0.9, where 1 is the maximum; inconclusive = response in the unintended direction; inactive = score below 0.9.
# Columns and labels:
# [1] = IUF_NPC1_cytotoxicity_72hr: Cytotoxicity Assessment at 72 hours in the Leibniz Research Institute for Environmental Medicine (IUF) Neural Progenitor Cell Proliferation Assay (NPC1) (AID 2284332);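 note: rising LDH signal means more cytotoxicity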
# Method in brief: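 Single human fetal cortex neural progenitor spheres (GW 16-19, 0.25-0.35 mm) in EGF/FGF proliferation medium were exposed to compound for 72 h at 37C without renewal. Medium LDH release was read as resorufin fluorescence and fitted as gain-of-signal.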
# [2] = CCTE_Mundy_HCI_iCellGluta_NOG_NeuronCount: CCTE's Neurite Outgrowth Assay in iCellGluta cells for Neuron Count, Mundy Lab (AID 2284340);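 note: cells fixed about 48 h after compound addition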
# Method in brief: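 Neuron count read by automated high-content imaging of Hoechst 33342 and betaIII-tubulin/Alexa Fluor-488 labelling in human iPSC glutamatergic neurons. Activity fitted relative to DMSO.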
# [3] = CCTE_Mundy_HCI_iCellGluta_NOG_NeuriteCount: CCTE's Neurite Outgrowth Assay in iCellGluta cells for Neurite Count, Mundy Lab (AID 2284342);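 note: chemical exposure about 48 hours starting 2 hours after plating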
# SERPINA7 (gene 6906) = test: CCTE_GLTED_hTBG: CCTE's human Thyroxine-binding Globulin (TBG) Inhibition Assay, Great Lakes Toxicology and Ecology Division (GLTED) Lab (AID 2284343);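 note: active chemicals lower fluorescence versus DMSO baseline by displacing probe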
# Method in brief: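 Cell-free binding assay in which human TBG is incubated with test chemical for 2 hours and displacement of the fluorescent probe ANSA is read at 380 nm excitation/475 nm emission. Activity is fitted against DMSO as the negative control.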
# [4] = Tanguay_ZF_120hpf_MO24: Oregon State University Tanguay Lab 24 Hour Post-fertilization zebrafish Assay for Mortality (AID 2284389; active = hit-call score of the fitted dose curve at least 0.9, where 1 is the maximum; inactive = score below 0.9)
# Method in brief: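 Dechorionated wild-type zebrafish embryos, 1 per well, statically exposed from 6 hpf at 28C, 0.64% DMSO final. Mortality scored as binary present/absent at 24 hpf by brightfield microscopy, relative to DMSO.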
# [5] = CCTE_Deisenroth_DEVTOX-GLR_legacy_CellCount: (Legacy) Viability Assessment in CCTE's DevTox GLR-Endo Assay, Deisenroth Lab (AID 2284331; active = hit-call score of the fitted dose curve at least 0.9, where 1 is the maximum; inactive = score below 0.9); settings: actives raise or lower the signal
# Method in brief: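 Human pluripotent RUES2-GLR cells differentiated 48 h with two 24-h-interval exposures, 10-point 1 nM–200 uM series, 0.2% DMSO. Fixed nuclei counted by high-content imaging (5 fields/well); bidirectional fit vs DMSO, n≥4.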
# [6] = test system: SRY-box transcription factor 17 (SOX17) Protein Expression, Deisenroth Lab, SOX17 (gene 64321); test: CCTE_Deisenroth_DEVTOX-GLR_legacy_Sox17: (Legacy) CCTE's DevTox GLR-Endo Assay Evaluation of SRY-box transcription factor 17 (SOX17) Protein Expression, Deisenroth Lab (AID 2284341; active = hit-call score of the fitted dose curve at least 0.9, where 1 is the maximum; inactive = score below 0.9); settings: actives raise or lower the signal
# Description: CCTE_Deisenroth_DEVTOX-GLR_legacy assay is a cell-based, multiplex-readout assay that uses RUES2-GLR, a human pluripotent cell line, with measurements taken at 48 hours after chemical dosing in a 384-well microplateCCTE_Deisenroth_DEVTOX-GLR_legacy_Sox17 is one of 4 assay components calculated from the CCTE_Deisenroth_DEVTOX-GLR_legacy assay and it measures an increase in the percentage of cells in an endoderm state. It is designed to make measurements of inducible reporter a form of fluorescent protein induction as detected with optical fluorescence microscopy. Percentage Sox17+ cells are determined by calculating the number of Sox17+ cells divided by cell count. A cell is Sox17+ if the cell Sox17 mean intensity is 5x BMAD above the pluripotent control median cell Sox17 mean. The assay endpoints were analyzed with bidirectional fitting relative to 0.2% DMSO control in the CCTE_Deisenroth_DEVTOX-GLR_Endo assay.Data from the assay component CCTE_Deisenroth_DEVTOX-GLR_legacy_Sox17 was analyzed into 1 assay endpoint. This assay endpoint, CCTE_Deisenroth_DEVTOX-GLR_legacy_Sox17, was analyzed with bidirectional fitting relative to DMSO as the negative control and baseline activity. […] Furthermore, this assay endpoint can be referred to as a primary readout, because this assay has produced multiple assay endpoints where this one serves as a measure of endoderm differentiation. […]
# [7] = test system: SRY-box transcription factor 2 (SOX2) Protein Expression, Deisenroth Lab, SOX2 (gene 6657); test: CCTE_Deisenroth_DEVTOX-GLR_legacy_Sox2: (Legacy) CCTE's DevTox GLR-Endo Assay Evaluation of SRY-box transcription factor 2 (SOX2) Protein Expression, Deisenroth Lab (AID 2284346; active = hit-call score of the fitted dose curve at least 0.9, where 1 is the maximum; inactive = score below 0.9)
# Method in brief: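 RUES2-GLR human pluripotent cells seeded 24 h, then differentiated 48 h in defined media with two chemical doses 24 h apart (10-point, 1 nM–200 uM). Fixed, nuclear-stained, imaged; % Sox2+ cells (>5x BMAD over endoderm control median), DMSO-subtracted, fitted upward.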
# [8] = VALA_TUBIPS_Antagonist_CellCount: Viability Assessment in the VALA Sciences human iPS-derived Endothelial Tubule Formation (TUBIPS) Antagonism Assay (AID 2284335)
# [9] = VALA_MIGHUV1_ScratchOnly_WoundArea: VALA Sciences human Umbilical Vein Endothelial Cell Migration (MIGHUV) Assay, Area of Scratch Wound Inhibited Recovery (AID 2284336)
# Method in brief: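 HUVEC monolayers (9000 cells/well) were scratched after 24 h, dosed within 30 min (six concentrations, triplicate, 0.1% DMSO), allowed 24 h recovery, then fixed. Hoechst-stained nuclei in the wound imaged; cytochalasin D as reference.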
structure (smiles),measurement,setting,value
O=S(=O)(O)C(F)(F)C(F)(F)C(F)(F)C(F)(F)F,outcome,[1],inactive
same,outcome,[2],inactive
same,outcome,[3],inactive
same,outcome,SERPINA7 (gene 6906),inactive
same,outcome,[4],inactive
O=C(O)C(F)(F)C(F)(F)C(F)(F)C(F)(F)C(F)(F)F,outcome,[4],inactive
COc1ccc(O)c(C(C)(C)C)c1,outcome,[2],inactive
same,outcome,[3],inactive
C=CC(N)=O,outcome,[5],inactive
same,outcome,[1],inactive
same,outcome,[6],inactive
same,outcome,[7],inactive
CC(C)(O)C(=O)Nc1ccc([N+](=O)[O-])c(C(F)(F)F)c1,AC50,SERPINA7 (gene 6906),35.6 µM (active)
CCC(C)(c1ccc(O)cc1)c1ccc(O)cc1,AC50,SERPINA7 (gene 6906),13.7 µM (active)
CCCCCCCCCc1ccc(O)cc1,AC50,SERPINA7 (gene 6906),5.76 µM (active)
CCC(C)c1cc([N+](=O)[O-])cc([N+](=O)[O-])c1O (centres undefined),AC50,SERPINA7 (gene 6906),19.3 µM (active)
Oc1ccc(C(c2ccc(O)cc2)(C(F)(F)F)C(F)(F)F)cc1,outcome,[8],inactive
same,outcome,[9],inactive
same,AC50,SERPINA7 (gene 6906),17.1 µM (active)
CC(c1ccc(O)cc1)(c1ccc(O)cc1)c1ccc(O)cc1,AC50,SERPINA7 (gene 6906),11.5 µM (active)
Sc1ccccc1,AC50,SERPINA7 (gene 6906),14.1 µM (active)
NS(=O)(=O)C(F)(F)C(F)(F)C(F)(F)C(F)(F)C(F)(F)C(F)(F)C(F)(F)C(F)(F)F,outcome,[2],inactive
same,outcome,[3],inactive
same,outcome,[4],inactive
O=C(O)C(F)(F)C(F)(F)C(F)(F)C(F)(F)C(F)(F)C(F)(F)C(F)(F)C(F)(F)C(F)(F)F,outcome,[2],inactive
same,outcome,[3],inactive
same,outcome,[4],inactive
O=C(O)C(F)(F)C(F)(F)C(F)(F)C(F)(F)C(F)(F)C(F)(F)C(F)(F)C(F)(F)F,AC50,SERPINA7 (gene 6906),86.5 µM (active)
same,outcome,[4],inactive
CC1=C2C[C@H]3[C@@H](CC=C4C[C@@H](O)CC[C@@]43C)[C@@H]2CC[C@]12O[C@@H]1C[C@H](C)CN[C@H]1[C@H]2C,outcome,[5],inactive
same,outcome,[6],inactive
same,outcome,[7],inactive
CCOP(=S)(OCC)SCSC(C)(C)C,outcome,[1],inactive
same,outcome,[2],inactive
same,outcome,[3],inactive
CC(C)(c1ccccc1)c1ccc(O)cc1,AC50,SERPINA7 (gene 6906),3.54 µM (active)
Cc1ccccc1CO[C@@H]1C[C@@]2(C(C)C)CC[C@]1(C)O2,AC50,SERPINA7 (gene 6906),22.9 µM (active)
CO/C=C(/C(=O)OC)c1ccccc1COc1cccc(C(F)(F)F)n1,outcome,[1],inactive
same,AC50,[2],35.8 µM (active)
same,AC50,[3],20 µM (active)
ClC1=C(Cl)[C@]2(Cl)[C@@H]3[C@@H]4C[C@@H]([C@H]5O[C@@H]45)[C@@H]3[C@@]1(Cl)C2(Cl)Cl,AC50,SERPINA7 (gene 6906),1.56 µM (active)
CCOC(=O)C(O)(c1ccc(Cl)cc1)c1ccc(Cl)cc1,AC50,SERPINA7 (gene 6906),7.32 µM (active)
CCCCCCOC(=O)c1ccccc1C(=O)OCCCCCC,AC50,SERPINA7 (gene 6906),5.7 µM (active)
Cc1cc(-c2ccc(N)c(C)c2)ccc1N,AC50,SERPINA7 (gene 6906),26.5 µM (active) and 35.2 µM (active)
O=NN(c1ccccc1)c1ccccc1,AC50,SERPINA7 (gene 6906),13.9 µM (active)
O=S(=O)(O)C(F)(F)C(F)(F)C(F)(F)C(F)(F)C(F)(F)C(F)(F)F,outcome,[1],inactive
same,outcome,[2],inactive
same,outcome,[3],inactive
same,outcome,[4],inactive
